# Assay outcomes deposited in PubChem by National Center for Advancing Translational Sciences (NCATS).
# KB-V1 MDR tox: kills drug-selected multidrug resistant KB-V1 cells; KB-V1 MDR cells viability, CellTiter-Glo, 72 h; Potency, µM (highest dose often 46.1 µM), most hits filed as cytotoxic; 3.4% of 400,000 active; also: nearly all actives have a fitted effect of over 60% in size
#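 Drug-selected KB-V1 cells, grown in DMEM lacking phenol red with 10% FBS, receive compound titrations; after three days at 37 degrees C, surviving cell ATP is quantified by CellTiter-Glo luminescence and responses normalized and curve-fitted.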
# HT1080 IDH1KD tx: HT-1080 IDH1 knockdown cell toxicity (counter line) | HT-1080 IDH1 knockdown viability, ATP luminescence, 48 h | Potency, µM (series often up to 46.1 µM), for inactives: at the highest dose activity, negative = toxicity, usual class: cytotoxic | 2% of 360,000 active | AID 686971;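 also: 0% = DMSO wells and -100% = cell-free medium wells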
#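 After a 2 h attachment period, IDH1KD HT-1080 cells took pin-transferred compound for 48 h at 37 °C; ATP-based luminescence after 10 min room-temperature reagent incubation reported viability.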
# HT1080NT lethal: kills 2HG-producing HT-1080-NT fibrosarcoma cells. HT-1080-NT fibrosarcoma viability, CellTiter-Glo ATP luminescence, 48 h. Potency, µM (top dose mostly 46.1 µM), without a hit: top-dose activity, negative = less viability, usual class: cytotoxic. 1.6% of 360,000 active. AID 686970;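 also: NT is the 2HG producing partner of a matched IDH1 knockdown line; 0% = DMSO-treated cells and -100% = media-only wells without cells; nearly all actives have a fitted effect of over 55% in size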
#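 Toxicity toward the 2HG-producing NT line was scored as %Activity, normalised to DMSO and no-cell wells, from CellTiter-Glo luminescence after 48 hours' treatment.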
# TDP1 cell CPT: growth inhibition of DT40 Tdp1-/-;hTDP1 cells with camptothecin (screen for TDP1 inhibitors). chicken DT40 Tdp1-/-;hTDP1 cells + 20 nM CPT, ATP luminescence, 48 h. Potency, µM (titrated, usually from 46.2 µM), for the others: top-dose activity change, negative = growth inhibition, hits mostly inhibitors. 12% of 420,000 active. AID 686979; also: nearly all actives have a fitted effect of over 55% in size
#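 Cell growth measured by CellTiter-Glo luminescence after a minimum 48 h, 37 C compound exposure with 20 nM CPT in Tdp1-knockout DT40 cells stably expressing hTDP1, seeded 400/well; qHTS titration format.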
# DT40 TDP1 no CPT: qHTS for Inhibitors of human tyrosyl-DNA phosphodiesterase 1 (TDP1): qHTS in cells in absence of CPT; DT40 Tdp1-/- hTDP1 cells, no CPT, ATP luminescence, 48 h; Potency, µM (top dose mostly 46.2 µM), for inactives: top-dose activity change, negative = growth inhibition, usual class: inhibitors; 15% of 420,000 active; AID 686978, 2013; also: nearly all actives have a fitted effect of over 55% in size
#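 Stably hTDP1-transfected Tdp1-null chicken DT40 cells were treated with library compounds minus camptothecin and grown for at least 48 hr at 37 °C, after which cellular ATP was quantified by luminescence.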
# KB-3-1 cytotox: kills parental KB-3-1 adenocarcinoma cells; KB-3-1 viability, CellTiter-Glo ATP luminescence, 72 h; 1.4% of 400,000 active; Potency, µM (highest dose often 46.1 µM), hits mostly cytotoxic; also: nearly all actives have a fitted effect of over 60% in size
#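 Cytotoxicity measured as CellTiter-Glo luminescence after 72 h at 37 C. Compound titrations were pinned onto drug-naive KB-3-1 parental adenocarcinoma cells grown in DMEM with 10% FBS, and normalized data fitted to concentration-response curves.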
# The depositor's hits bear a star; i = inactive; ? = inconclusive; / = no result shown. Hits are enriched below; roughly 19% of the tested compounds scored in any of these assays. Calls follow the shape of the dose curve; as a rule, active = well fitted curve in the direction sought with a large enough effect; inconclusive = small, poorly fitted or top-dose-only effect, or another doubt; inactive = no such curve, though single readings can be large; an effect the other way counts as inactive or inconclusive. Unless noted, % is scaled to controls: 0 for no effect and ±100 for the full control effect; potency is read from the fitted curve at half-maximal effect.
SMILES,KB-V1 MDR tox,HT1080 IDH1KD tx,HT1080NT lethal,TDP1 cell CPT,DT40 TDP1 no CPT,KB-3-1 cytotox
O=C(c1ccc(-n2cccn2)cc1)N1CCN(c2ncccc2C(F)(F)F)CC1,?,-8%,-1%,?,?,i
COCCC1CCCCN1C(=O)c1cc(COc2cccc(C(C)=O)c2)on1 (stereo unspecified),i,-12%,-3%,23µM*,26µM*,i
FC(F)(F)c1cnc(-c2cnc(-c3cccnc3)nc2)c(Cl)c1,i,?,22%,-40%,-14%,i
O=C(CC1(O)C(=O)Nc2ccccc21)c1cccc(-n2cccc2)c1 (stereo unspecified),i,10%,-1%,-9%,5%,i
Cc1ccc(C(=O)N(Cc2nnc(-c3ccccc3Cl)o2)C2CC2)o1,i,-2%,-3%,?,18µM*,i
COc1ccc(CCNc2oc(COc3ccc(Cl)cc3)nc2C#N)cc1OC,?,/,/,13µM*,12µM*,i
CN(C)c1ccc(NC(=O)C(=O)C2C(=O)Nc3ccccc32)cc1 (stereo unspecified),i,-6%,-2%,-21%,-22%,i
CN=C1S/C(=C\c2ccc(O)c(OC)c2)C(=O)N1C,i,-17%,-30%,-3%,-20%,i
COc1ccc(NC(=O)CSc2nnc(C3CC3)n2N)cc1,i,3%,12%,9%,-3%,i
COc1ccc(-n2ncc3c2CC(C)(C)CC3NC(=O)c2c(C)cc(=O)oc2C)cc1 (stereo unspecified),i,1%,-2%,26µM*,?,i
COc1ccc(NC(=O)CN(C)C(=O)CC2CCCC2)cc1,i,2%,-1%,-1%,-9%,i
COc1ccc(CNC(=O)CN(c2ccc(C)cc2)S(=O)(=O)c2c(C)n[nH]c2C)cc1,i,/,/,-11%,?,i
Cn1c(=O)c2c(-c3ccccc3)n(-n3cnnc3)cc2n(C)c1=O,i,-27%,-19%,26µM*,?,i
COCCn1c(=O)cnc2cnc(Nc3ccccc3)nc21,/,/,/,9.2µM*,15µM*,/
CN(C)S(=O)(=O)c1ccc2c(c1)N(CC(=O)Nc1ccc(OC(F)(F)F)cc1)C(=O)CS2,i,/,/,16µM*,?,i
COc1ccc(CCNc2oc(COc3cccc(C)c3)nc2C#N)cc1OC,i,/,/,?,23µM*,i
O=c1[nH]cnc2c1ncn2-c1ccc(N(CCO)CCO)cc1,i,5%,-1%,1%,-14%,i
Cc1cc(C)n(-c2nc3ccccc3s2)n1,i,7%,9%,-7%,32%,i
CC(C)Cc1cc(C(=O)N2CCC(N3CCC(C(=O)NC4CC4)CC3)CC2)n[nH]1,i,-10%,10%,20%,-16%,i
Cc1nnc2ccc(-c3cccc(NC(=O)c4ccc(Br)o4)c3)nn12,?,-7%,?,?,23µM*,i
O=C(COC(=O)c1nc(Cl)ccc1Cl)NCc1cccs1,i,10%,15%,15%,-7%,i
Cc1ccc(N2C(=O)Nc3ccccc3C2(O)C(=O)N2CCN(c3ccccn3)CC2)cc1C (stereo unspecified),i,-8%,-2%,?,-13%,i
O=C(NC1CC2CCCC(C1)N2C(=O)Nc1ccc(F)cc1)c1ccccc1 (stereo unspecified),?,-2%,1%,4%,-2%,i
COc1cccc(OC)c1OCCCCN1CCC(Cc2ccccc2)CC1,?,?,?,?,18µM*,?
CN(C)S(=O)(=O)c1ccc2c(c1)C(=O)c1cc(S(=O)(=O)N(C)C)ccc1CC2,i,/,/,/,/,i
SMILES,KB-V1 MDR tox,HT1080 IDH1KD tx,HT1080NT lethal,TDP1 cell CPT,DT40 TDP1 no CPT,KB-3-1 cytotox
COC(=O)[C@@]12C[C@@H](CC(=O)NCc3cccc4ccccc34)C(=O)N(CCc3ccc(OC)c(OC)c3)C1=CCC(C)(C)C2,23µM*,-24%,?,?,?,?
CCOc1ccccc1NC(=O)CSc1nnc(CNC(=O)COc2ccc(Cl)cc2)o1,i,-4%,-6%,-17%,-19%,i
Cc1nnc(NC(=O)C2CC(=O)N(Cc3ccccc3)C2)s1 (stereo unspecified),i,5%,?,-1%,-1%,i
Cc1ccccc1OCC(=O)Nc1ccc2c(c1)Cc1ccccc1-2,i,?,-6%,-6%,-17%,i
COCCn1c(CCC(=O)Nc2ccc(OC)c(OC)c2)nc2cccnc21,i,/,/,-4%,-25%,i
COc1cc(C#Cc2c(-c3cncn3C)n(C)c3ccc(-c4cnc(OC)nc4)cc23)cc(OC)c1,?,?,?,16µM*,?,?
O=C(CCC1N=C2c3ccccc3N=C(SCc3ccccc3F)N2C1=O)NCc1ccc(F)cc1 (stereo unspecified),i,/,/,?,26µM*,i
COc1cccc(C(CC(=O)Nc2cccc3ccccc23)NC(=O)c2ccccc2)c1 (stereo unspecified),5.8µM*,?,?,?,1%,i
CN(C)CCNc1ccc2nnn3c4ccc(O)cc4c(=O)c1c23,?,21µM*,23µM*,0.18µM*,0.18µM*,7.3µM*
Cc1cccc(N=c2c([N+](=O)[O-])nn(-c3ccc(Cl)cc3)n2O)c1,i,0%,24%,4%,1%,i
O=C(CN(C1CC1)S(=O)(=O)c1ccc(S(=O)(=O)N2CCCCCC2)cc1)Nc1ccccc1,i,?,?,-9%,-25%,i
CCOC1=C2[C@H](c3ccccc3)N(S(=O)(=O)c3ccc(C)cc3)C(C(C)(C)C)[C@H]2C(C#N)(C#N)C(C#N)(C#N)C1 (stereo partly specified),i,?,?,2.1µM*,2.1µM*,i
O=C(Nc1nc2ccccc2s1)c1ccc2sc([C@H]3C[C@H](O)[C@@H](CO)O3)nc2c1,i,?,?,16µM*,16µM*,i
COc1ccc(NC(=O)Cn2cc(C(C)=O)c3ccccc32)cc1,i,-9%,?,5.2µM*,?,?
Cc1ccc(NC(=O)C2(C)CCN2C(=O)Cc2ccc(C(C)(C)C)cc2)cc1C (stereo unspecified),i,?,18µM*,21µM*,10µM*,i
